PolyA inhibitor = blocks polyadenylation in yeast reporter cells; S. cerevisiae SKY197-pL101 polyadenylation reporter, beta-gal luminescence; efflux-impaired pdr1/pdr3 knockout yeast; score 100 = 6 SD above DMSO; activity score, % at 12 µM; 300,000 tested, 0.02% active;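 active = lowest replicate activity score at least 50, where 100 means six control SD above control mean; inconclusive = lowest score under 50 but half or more replicates reach 50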;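 note: yeast exposed to compound for 9 h at 30 °C; higher score means more reporter readthrough which indicates perturbed polyadenylation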
NALP1 yeast inh = NALP1 inhibition; S. cerevisiae NALP1/ASC/caspase-1 growth, X-gal OD620, 72 h; inhibition, % at 10 µM; 280,000 tested, 0.61% active; AID 2071; in the data active = inhibition mostly above about 24%, no sharp cut-off; inactive = mostly below about 32%
NLRP3 yeast inh = blocks the NALP3 inflammasome reconstituted in yeast; inhibition, % at 10 µM; Yeast reconstituted NLRP3/ASC/caspase-1, beta-gal luminescence, 24 h; 330,000 tested, 0.39% active; AID 2825;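 active = inhibition of 50% or more; inactive = inhibition below 50%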;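 note: plate controls were induced DMSO wells for no effect and uninduced yeast grown without galactose for full effect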
GASC-1 inh = blocks human GASC-1 demethylase activity; GST-JMJD2C(1-420) H3K9me3 demethylation, DELFIA europium; inhibition, % at 2.35 µM; 330,000 tested, 0.069% active; AID 2099;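 active = more than half of a compound's replicate wells show inhibition beyond 50%, single wells judged on their own value; inconclusive = some, but no more than half, of replicates pass 50% inhibition; inactive = no replicate passes 50% inhibition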;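 note: signal counts dimethyl H3K9 product captured on neutravidin plate; 0% = median of DMSO wells and 100% = 0.3 times that DMSO median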
Target sequence (Q9H3R0 1-420 limits assumed): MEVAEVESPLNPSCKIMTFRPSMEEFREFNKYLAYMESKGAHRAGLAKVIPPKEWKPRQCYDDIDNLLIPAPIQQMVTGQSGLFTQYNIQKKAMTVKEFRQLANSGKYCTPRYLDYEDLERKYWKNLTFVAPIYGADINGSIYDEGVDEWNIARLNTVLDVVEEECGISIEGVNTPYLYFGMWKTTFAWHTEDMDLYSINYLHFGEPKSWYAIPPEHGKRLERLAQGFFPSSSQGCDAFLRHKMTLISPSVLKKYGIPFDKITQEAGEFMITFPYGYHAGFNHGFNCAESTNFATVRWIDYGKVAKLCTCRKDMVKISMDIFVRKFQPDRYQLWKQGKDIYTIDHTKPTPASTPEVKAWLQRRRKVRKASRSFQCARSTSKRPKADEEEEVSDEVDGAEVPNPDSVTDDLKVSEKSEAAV
Efflux pump mplx = blocks antifungal efflux pumps in multiplex yeast assay; 330,000 tested, 0.44% active; inhibition, % at 10 µM; S. cerevisiae Candida pump triplex, Nile Red efflux;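 active = plate passing quality check with inhibition over a set limit, or well fluorescence over plate mean plus 4 SD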;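 note: Nile Red retained in pooled yeast measured as flow cytometry median fluorescence; 0% = buffer negative control and 100% = Enniatin B positive control; higher means more Nile Red kept so more efflux inhibition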
HDAC3 inh = inhibitors of human histone deacetylase 3. O15379. recombinant HDAC3, fluorogenic peptide/trypsin coupled, fluorescence. inhibition, % at 8.3 µM. 320,000 tested, 0.15% active. AID 2718; in the data active = inhibition above about 26%, passing the limit was not always enough; inconclusive = no clear call, values can overlap the other calls
NALP3 confirm = confirmation of NALP3 inhibitors in yeast; AID 435006; yeast expressing human NALP3, luminescence; 1,300 tested, 81% active; inhibition, % at 10 µM; shares compounds with NLRP3 yeast inh; in the data active = inhibition above about 48%
Casp1 ASC ctr = caspase-1-ASC yeast counter-screen hit. 1,000 tested, 66% active. yeast expressing Caspase-1-ASC, luminescence counter screen. inhibition, % at 10 µM. shares compounds with NLRP3 yeast inh. AID 488784
NALP3 yeast rt = yeast NALP3 inhibition, confirmed on retest; inhibition, % at 10 µM; yeast expressing human NALP3, luminescence read-out; shares compounds with NLRP3 yeast inh; 1,000 tested, 53% active
* marks the source's active call; other numbers are inactive results; ? = inconclusive; . = not tested or not shown. Only some compounds are listed: those with a hit (about 1.5% of all), similar ones and a draw of the others. Cut-off read from the data, not from the text of the source, unless noted: active = inhibition above about 50%; inactive = the rest.

SMILES	PolyA inhibitor	NALP1 yeast inh	NLRP3 yeast inh	GASC-1 inh	Efflux pump mplx	HDAC3 inh	NALP3 confirm	Casp1 ASC ctr	NALP3 yeast rt
CNC(=O)c1c(O)c2cccc3c2n(c1=O)CCC3	6.8	-0.2	50.2*	10.1	-0.1	-0.1	64.2*	39.3	48.2
COC(=O)c1ccccc1NC(=O)CC#N	11.3	20.2	14.1	4.2	0.1	-3.3	.	.	.
COc1ccccc1-n1c(=O)[nH]c2c(C(N)=O)nc(-c3cccnc3)nc21	7.0	-3.4	9.2	-11.8	0.0	-3.5	.	.	.
CN(c1ccccc1)S(=O)(=O)c1cccc(NC(=O)C2=NN(c3ccccc3)C(=O)CC2)c1	.	.	2.3	6.8	0.5	1.4	.	.	.
Cc1ccc(-c2nc(S(=O)(=O)c3ccc(C)cc3)c(N(C)C)o2)cc1	9.9	4.9	70.8*	6.1	0.0	0.0	66.1*	81.7*	61.9*
O=C(Nc1nnc(-c2ccco2)s1)c1ccccc1	-8.2	20.2	53.0*	2.2	-0.1	-8.4	57.5*	57.4*	42.0
COc1ccc(C2c3sc(=O)[nH]c3SC3C4CCC(C4)C23)cc1 (centres undefined)	-5.7	37.5	51.4*	-7.5	0.0	3.6	52.5*	.	.
COC(=O)c1sccc1NC(=O)c1ccc(Br)o1	-11.3	3.4	52.6*	-9.9	0.0	5.0	38.2	33.7	45.8
CCN(C(=O)CN(C)Cc1cccc(Cl)c1Cl)c1c(N)n(Cc2ccccc2)c(=O)[nH]c1=O	0.5	22.2	4.2	0.4	-0.5	-3.7	.	.	.
COc1ccc(OC)c(NC(=O)C2CCN(S(=O)(=O)c3ccc4c(c3)CC(C)N4C(C)=O)CC2)c1 (centres undefined)	-5.0	7.6	-1.0	66.3	-0.3	-1.5	.	.	.
c1ccc2[nH]c(CSc3nc4ccccc4s3)nc2c1	8.6	5.5	59.0*	1.1	-0.1	-1.9	74.7*	55.5*	60.7*
Cc1c(C=O)c2ccccn2c1C(=O)c1ccc(F)cc1	1.7	8.4	59.3*	0.4	-0.1	9.0	71.8*	60.0*	54.2*
Cc1cc([N+](=O)[O-])cc(/C=N\NC(=O)C2COc3ccccc3O2)c1O (centres undefined)	0.3	-19.4	50.6*	0.5	0.0	5.4	69.6*	78.0*	68.8*
CCOC(=O)c1ccc(N=C2SC(C(=O)Nc3ccc(C(=O)O)cc3)CC(=O)N2Cc2cccs2)cc1 (centres undefined)	-0.5	3.5	6.2	-0.1	-0.1	3.7	.	.	.
N#CC12CCCCC1CC1CCCCC1(C#N)N2CCO (centres undefined)	-3.5	8.4	16.1	-0.5	0.3	-2.6	.	.	.
CC(=O)N[C@@H](Cc1c[nH]c2ccccc12)C(=O)OCc1cc(C(F)(F)F)cc(C(F)(F)F)c1	.	.	25.4	.	0.1	2.0	.	.	.
Cc1ccc(C)c(N2CCN(C(=O)c3nn(C)c4c3CS(=O)(=O)c3ccccc3-4)CC2)c1	-12.3	11.9	19.9	3.0	-0.2	8.0	.	.	.
CCCn1c(N)c(Sc2ccccc2[N+](=O)[O-])c(=O)n(CCC)c1=O	0.1	-6.0	7.5	-0.8	-0.1	-2.0	.	.	.
CCSc1nc2sc3c(c2c(=O)n1-c1ccccc1)CCN(C)C3	9.4	13.2	50.5*	4.1	0.0	2.0	65.8*	48.2	45.5
c1ccc(COc2ccc(OCCCCN3CCCC3)cc2)cc1	-15.4	45.4	17.2	1.1	0.3	2.6	.	.	.
CN1CCN(C(c2ccc(Br)cc2)c2cc(Cl)c3cccnc3c2O)CC1 (centres undefined)	-7.5	-1.7	57.3*	-8.4	0.3	3.6	37.2	.	.
COc1ccc(NC(=O)c2ccc(C)cc2)c[n+]1[O-]	5.8	-9.0	.	2.2	-0.1	4.2	.	.	.
CN(CC(=O)Nc1cccc(F)c1)C(=O)CSc1ccccc1F	11.6	8.2	19.0	-4.9	0.6	-6.6	.	.	.
Cc1ccc(NC(=O)c2nc(S(=O)(=O)Cc3ccccc3)ncc2Cl)cc1	-72.8	-11.6	55.2*	-8.9	0.1	7.8	68.2*	49.8	53.0*
O=Cc1cn(-c2ccccc2)nc1-c1ccccc1	-18.4	-23.1	60.3*	4.3	0.1	-1.8	72.1*	60.0*	53.0*
SMILES	PolyA inhibitor	NALP1 yeast inh	NLRP3 yeast inh	GASC-1 inh	Efflux pump mplx	HDAC3 inh	NALP3 confirm	Casp1 ASC ctr	NALP3 yeast rt
N#Cc1nc(COc2ccc(F)cc2)oc1N1CCCC1	-8.1	17.0	68.4*	-14.1	0.0	-2.5	40.4	65.2*	54.1*
Cc1nc2ccccc2c(N)c1C(=O)/C=C/c1ccccc1	8.3	18.4	74.7*	-10.8	0.2	1.1	74.2*	55.9*	37.8
Cc1c(Cl)cccc1NC(=O)CC1Oc2ccccc2NC1=O (centres undefined)	8.5	7.1	10.9	1.3	0.1	-3.2	.	.	.
O=c1c2ccccc2nc(-c2ccc([N+](=O)[O-])cc2)n1O	?	0.6	58.0*	-2.7	-0.1	2.9	74.2*	51.3*	57.5*
CCc1ccc(C(=O)NNc2cc(Cl)ccc2Cl)cc1	0.5	6.3	64.6*	-4.4	0.1	-0.9	66.3*	61.0*	59.7*
CCOC(=O)c1ccc2nc3c(cc2c1)CCS3	-10.6	-8.4	56.0*	0.6	-0.1	1.4	66.5*	65.7*	46.1
O=C1C2N=NN(CC(=O)N3N=C(c4ccccc4)CC3c3ccc([N+](=O)[O-])cc3)C2C(=O)N1c1ccccc1 (centres undefined)	-17.2	7.8	54.7*	-1.8	-0.1	1.7	71.1*	.	.
Cc1ccc(NC(=O)Cc2csc(-c3ccccc3)n2)cc1F	-26.5	26.5	62.4*	-5.8	-0.1	?	38.2	53.5*	60.2*
COc1ccc(-c2sc3cc4c(cc3c2-c2ccc(OCCN3CCOCC3)cc2)OCO4)cc1	.	.	-9.4	-1.4	0.4	-5.0	.	.	.
O=C(CC1C(=O)NCCN1C(=O)Nc1ccccc1)Nc1cc(Cl)cc(Cl)c1 (centres undefined)	-11.1	16.1	-4.2	4.2	-0.4	14.0	.	.	.
COc1ccccc1C(=O)C1CCCN(C(=O)c2ccc(C(C)=O)s2)C1 (centres undefined)	5.2	2.5	-3.6	0.2	0.0	3.3	.	.	.
COc1ccc(C2(C)CC(C)(C)Nc3ccccc32)cc1 (centres undefined)	-12.2	18.0	55.0*	13.5	-0.2	4.7	51.3*	44.9	38.2
O=C(NC1CCCCC1)C(c1cccnc1)N(C(=O)c1csnn1)c1ccccc1 (centres undefined)	-0.2	-3.1	19.7	-8.6	0.0	-0.4	.	.	.
CCc1ccc(C(C(=O)NC2CCCCC2)N(C(=O)c2csnn2)C2CC2)cc1 (centres undefined)	4.1	10.2	8.7	-4.4	0.0	-5.1	.	.	.
Cc1ccc(-c2cnn(-c3cccc(C(F)(F)F)c3)c2N)cc1	-30.8	2.8	56.8*	4.8	-0.2	-2.2	65.8*	48.6	31.4
CN(C)CCCN(C(=O)CCSc1ccccc1)c1nc2cc3c(cc2s1)OCO3	12.4	-5.2	22.3	-10.7	-0.1	-2.3	.	.	.
CC(C)(C)NC(=O)CN1CCC(O)(c2ccc3c(c2)OCO3)CC1	-5.6	-34.4	0.3	-0.2	-0.1	3.5	.	.	.
COc1cccc(CN(C)C(=O)c2csc3c2CCCC3)c1OC	-17.2	13.8	50.7*	25.1	0.0	4.1	40.5	50.2*	40.2
Brc1ccc(CNc2cc3c(cc2Br)OCCO3)cc1	-31.1	-10.6	9.1	1.3	0.1	6.3	.	.	.
COc1ccc(O)c(CN2CCC(n3nccc3NC(=O)C3CCCC3)CC2)c1	4.9	10.2	6.8	2.9	-0.2	0.3	.	.	.

Source: PubChem BioAssay
